What is called inhibition is the change of the read-out against control, counted positive when it falls.

Among all 360,000 compounds or so, about 2,800 (0.78%) were called active. The sample holds actives, similar compounds and a random draw of the others, so the mix is not that of the screen. Unmarked numbers belong to inactive results. No stated cut-off is given here; in the data, active means inhibition above about 26%; inactive means the rest.

The assay has as its system Nicotinate-nucleotide adenylyltransferase NadD (Staphylococcus aureus N315). Description: S. aureus NadD enzyme activity blockers – biochemical, colorimetric, uHTS, primary screen (AID 602399). Particulars: purified NadD enzyme, colorimetric absorbance read-out; at 20 µM; active compounds read high.
For `CC(C)c1ccc2c(c1)c(SC(C)(C)C)c(CC(C)(C)C(=O)O)n2Cc1ccc(Cl)cc1`, the inhibition was 31.8% (active).
As to `COc1ccc(C(=O)/C=C/c2ccc(-c3ccccc3)cc2)cc1CSCC(=O)O`, the inhibition is 42.8% (active).
Then `COC(=O)c1ccc(/C=N/N2C(C)CCCC2C)cc1` (stereo not given), with -8.27%.
As to `CC1=C(C)CC2C(=O)N(c3cccc4ccccc34)C(=O)C2C1` (stereo not given), the inhibition was -0.224%.
As to `Cc1cccc(-c2c(NC(=O)c3ccco3)oc3ccc(Cl)cc3c2=O)c1`, the inhibition is -6.28%.
For `CCOc1ccccc1Nc1nnc(SCc2ccc(C(=O)OC)o2)s1`, the inhibition is -2.72%.
Then `O=C(NCCc1cccc(F)c1)C1CC(O)CN1C(=O)Nc1ccccc1` (stereo not given), with 0.207%; and `CN(C(=O)COC(=O)c1cc(-c2ccco2)nc2ccccc12)C1CCS(=O)(=O)C1` (stereo not given), with 87.6% (active).
Take `C/C(CC(C)C)=N\Oc1nc(C)cc(C)n1`: the inhibition is -5.32%.
For `COc1ccc([N+](=O)[O-])cc1C1NN=C(c2cccc3ccccc23)S1` (stereo not given), the inhibition is 17.6%.
As for `Cc1ccc(N2CCN(c3ccc([N+](=O)[O-])cn3)CC2)c(C)c1`, the inhibition is 1.39%.
Consider `CC(=O)Nc1ccc(Nc2cc(C)nc(Nc3ccc(NC(C)=O)cc3)n2)cc1`, for which the inhibition is 32.4% (active).
Regarding `Cn1c(CCN2CCCCCC2)nc2cc(NC(=O)Nc3ccccc3)ccc21`, the inhibition was 31.5% (active).
For the compound `Cc1ccc(S(=O)(=O)NCC(=O)N(CC(=O)NC(C)(C)C)Cc2cccs2)cc1`, the inhibition was -3.65%.
Regarding `Cc1ccnc2nc(C(=O)Nc3nnc(-c4ccccc4)o3)nn12`, the inhibition was -3.89%.
With `COc1ccc2c(c1OC)C(=O)N(c1ncn[nH]1)C2`, the inhibition is 0.954%.
Take `COc1ccc(CC(=O)Nc2c3c(nn2-c2cccc(Cl)c2)CS(=O)C3)cc1` (stereo not given): the inhibition was 5.19%.
For the compound `O=C(CC(NS(=O)(=O)c1ccc(Cl)cc1)c1ccco1)NC1CCCC1` (stereo not given), the inhibition was 1.19%.
For `Cc1ccc(-n2c(SCC(=O)N/N=C/C=C/c3ccccc3[N+](=O)[O-])nc3ccccc3c2=O)cc1`, the inhibition is 35.1% (active).
Consider `CCOc1cc(/C=C2\C(=N)N3N=C(C)SC3=NC2=O)ccc1OCCOc1ccccc1`, for which the inhibition is 22.4%.
With `O=C(CCC(=O)N1CCCC1)Nc1ccc([N+](=O)[O-])cc1`, the inhibition was -6.64%.
For the compound `CC(C)(C)c1ccc(C(=O)N2CCC(C(=O)N3CCCCC3)CC2)cc1`, the inhibition is -0.861%.
For the compound `COC(=O)[C@]12CCCCC=C1N(Cc1ccc(Cl)cc1Cl)C(=O)[C@H](CC(=O)NCc1cccc3ccccc13)C2`, the inhibition was 16.3%.
For the compound `CCCCn1ccnc1C(=O)c1cccc(S(=O)(=O)N2c3ccccc3CC2C)c1` (stereo not given), the inhibition was 9.25%.
Then `Cc1ccc(C(=O)Nc2c(C#N)c(C)c(C)n2Cc2ccccc2)cc1`, with -7.87%; and `Cc1ccc(Nc2nc(-c3sc(NC(=O)c4ccccc4)nc3C)cs2)cc1`, with 36.9% (active); and `CC(Sc1nncn1C)C(=O)NCCC1=CCCCC1` (stereo not given), with -5.51%.
As to `CN(C(=O)CC1C(=O)NCCN1Cc1ccc(F)cc1Cl)C1CCCCC1` (stereo not given), the inhibition was 3.03%.
For the compound `CCCCNS(=O)(=O)c1ccc(S(=O)(=O)n2cnc3ccccc32)cc1`, the inhibition was 0.725%.
The same measure for `CC(OC(=O)c1ccccc1N1C(=O)C2C3CCC(C3)C2C1=O)C(=O)c1ccccc1` (stereo not given): -5.61%; for `O=c1c([N+](=O)[O-])cccn1Cc1ccc(F)cc1Cl`: -2.47%.
With `COc1ccc(-c2nn(-c3ccccc3)cc2/C=N/Nc2ccccn2)cc1OC`, the inhibition was 30.9% (active).
As to `CCCOc1ccc(C2C(C(=O)c3ccc(C)o3)=C(O)C(=O)N2CCCn2ccnc2)cc1` (stereo not given), the inhibition is 17.5%.
In the case of `CCC(=C/c1sc2ccc3ccccc3c2[n+]1C)/C=C1\Sc2ccc3ccccc3c2N1C`, the inhibition is 38.9% (active).
Then `CCOC(=O)C1Sc2[nH]c(=O)sc2C(c2ccc(Cl)cc2)C1C(=O)OCC` (stereo not given), with 13.4%; and `Cc1ccc(N=C2NC(=O)/C(=C/C=C/c3ccco3)S2)cc1C`, with 37.2% (active).
For `O=C(NCC1CCCCC1)NCC1CCCCC1`, the inhibition is 2.72%.
As to `O=C(Nc1ccc(NC(=O)c2cccs2)cc1)c1ccc2ccccc2c1`, the inhibition is 34.4% (active).
In the case of `C=CCn1c(SCc2cccc(F)c2)nc2cc(C(=O)N3CCC(C(N)=O)CC3)ccc2c1=O`, the inhibition was -4.38%.
On to `CCC(NC(=O)c1cc(COc2ccc(F)c(F)c2)on1)c1ccncc1` (stereo not given), for which the inhibition is 48.1% (active).
In the case of `CCOc1ccc(NS(=O)(=O)c2ccc(C(=O)NCC3CCCO3)cc2)cc1` (stereo not given), the inhibition was -1.46%.
As for `COc1ccc(Cc2nc3ccc(C(=O)NCC4CCOCC4)cc3o2)cc1OC`, the inhibition is 0%.
Then `Nc1[nH]c(=S)nc2nc(-c3ccccc3)c(-c3ccccc3)nc12`, with 31.3% (active); and `O=c1c(-c2ccccc2)cnc2n1CCS2`, with -3.39%; and `O=C(O)CN(Cc1ccco1)S(=O)(=O)c1ccc(F)cc1`, with -0.327%.
Consider `CN(C)/C=C(\C#N)C(=O)c1cccnc1Oc1cccc(F)c1`, for which the inhibition was -0.906%.
Consider `S=c1[nH]nc(Nc2ccccc2)s1`, for which the inhibition was 31% (active).
On to `CC(C)C(c1nnnn1C1CCCC1)N1CCN(c2ccccc2F)CC1` (stereo not given), for which the inhibition is -3.03%.
Regarding `COc1ccc2sc(-c3ccc(S(C)(=O)=O)cc3)c(C#Cc3cncn3C)c2c1`, the inhibition is 0.758%.
As to `Clc1ccc(-c2cc(C3CCNCC3)[nH]n2)c(Cl)c1`, the inhibition is -5.2%.
With `CC(C)CC1C(=O)N(Cc2cn(CC3CCCCC3)nn2)CCS(=O)(=O)N1Cc1ccc(-c2ccc(Cl)cc2)cc1` (stereo not given), the inhibition is 2.74%.
Take `NC(c1ccccc1)c1csc(NC(=O)Nc2cccc(C(F)(F)F)c2)n1` (stereo not given): the inhibition was 3.58%.
`Cc1ccc(Cn2cc(CN3CC(N4CCN(C)CC4)CS3(=O)=O)nn2)cc1` (stereo not given): the inhibition was -10.5%.
The same measure for `CCCCc1ccc(NC(=S)N2CCCC(CO)C2)cc1` (stereo not given): -0.962%; for `O=[N+]([O-])c1cc(Cl)cc(/C=N/NC(=S)Nc2cc(S(=O)(=O)N3CCOCC3)ccc2Cl)c1O`: 47.9% (active); for `O=C(Nc1ccc(N2CCN(C(=O)c3cccs3)CC2)cc1)c1cccnc1Cl`: 4.87%.
The same measure for `Cn1cncc1C#Cc1c(-c2ccsc2)sc2ccccc12`: 30% (active); for `COc1ccc(C(=O)NNc2cc(C)nc(NNC(=O)c3ccc(OC)cc3)n2)cc1`: 3.2%; for `CSc1nc(-c2ccco2)nn1C(=O)c1ccccc1Cl`: -4.61%.
Consider `CCOc1ccc(CCN2C(=S)N([C@@H](CC(C)C)CN3CCC[C@@H]3CN3C(=S)NC[C@@H]3Cc3ccc(O)cc3)C[C@@H]2Cc2ccc(O)cc2)cc1`, for which the inhibition was 35% (active).
As to `COC(=O)c1ccc(S(=O)(=O)N(CCO)Cc2ccccc2)n1C`, the inhibition was -0.726%.
Take `C/C(=N\NC(=O)OC(C)(C)C)c1ccc[nH]1`: the inhibition is -6.93%.
The same measure for `CC(C)C[C@H]1CNC(=O)C(=O)N1C[C@H]1CCCN1C[C@H](Cc1ccc(O)cc1)N1C[C@H](CC(C)C)N(CC2CCCCCC2)C(=O)C1=O`: 23.7%; for `CS(=O)(=O)N(CC(=O)N1CCCCCC1)c1cccc(Cl)c1Cl`: -9.97%; for `Cc1cc(C(=O)CSc2nc(N)cc(=O)[nH]2)c(C)n1CCc1ccc(Cl)cc1`: 45.2% (active).
The same measure for `Cc1ccc2cccc(O)c2[n+]1[O-]`: -2.68%; for `C(=C\c1ccccc1)/CSc1nnc(-c2cccnc2)n1Cc1ccco1`: 14.6%; for `COC(=O)CC(CC(=O)OC)n1cccc1`: -1.87%.
The same measure for `Cc1ccc(Cn2c(=N)c(S(=O)(=O)c3ccc(C)cc3)cc3c(=O)n4ccccc4nc32)cc1`: 35.5% (active); for `CC(NC(=O)C(=O)N/N=C/c1ccc(Cl)cc1)c1ccccc1` (stereo not given): -0.376%.
`NS(=O)(=O)c1ccc(NC(=O)COC(=O)CCc2c[nH]c3ccccc23)cc1`: the inhibition is -1.06%.
Take `COc1cc(Cl)c(C)cc1NC(=O)[C@@H]1CCCN1C(=O)c1cccs1`: the inhibition was -0.625%.
As to `O=C(O)CC/C(=C\c1cc2c(cc1Br)OCO2)c1nc2ccccc2s1`, the inhibition was 7.94%.
Take `Cc1ccc(CC2CC(=O)N(c3nc(C)cc(C)n3)C2=O)cc1` (stereo not given): the inhibition is -0.638%.
`COC(=O)c1ccc(-n2cnc3ccccc32)nc1`: the inhibition was -5.95%.
Take `Cc1cccc(NC(=O)CN2CCN(C(=O)C3CCN(C(=O)/C=C/c4ccccc4)CC3)CC2)c1C`: the inhibition was 5.55%.
The same measure for `CC(c1ccccn1)N(C)C(=O)c1ccc2nc(Cc3cccc(Cl)c3)oc2c1` (stereo not given): -8.59%.
As for `CCOc1ccc(-c2cn(S(=O)(=O)c3cccc4nsnc34)nc2N)cc1`, the inhibition is -0.18%.
For `COc1cc(Cl)cc(C2NC(=O)NC(C)=C2C(=O)NCc2ccccc2)c1O` (stereo not given), the inhibition is -2.49%.
As for `O=c1oc(-c2ccccc2NS(=O)(=O)c2ccc(Cl)cc2)nc2ccccc12`, the inhibition was 10.9%.
Take `Cc1cccc(C2C3=C(CCCC3=O)N=C3c4ccccc4C(=O)C32)c1` (stereo not given): the inhibition is 3.15%.
`O=C(CC1SC(=Nc2ccccc2)N(Cc2ccccn2)C1=O)Nc1cccc(Cl)c1` (stereo not given): the inhibition is 7.98%.
The same measure for `O=C(COc1ccc([N+](=O)[O-])cc1)Nc1ccc(N2CCCC2)cc1`: 42.4% (active).
On to `C=CCOc1ccccc1NC(=O)CN1C(=O)CNC1=O`, for which the inhibition is -2.12%.
Then `COC(=O)c1c(NC(=O)COc2ccc(Cl)cc2Cl)sc2c1CC(C)(C)NC2(C)C`, with -5.59%.

The values are drawn from PubChem BioAssay AID602399 (Sanford-Burnham Center for Chemical Genomics, 2012).
